Measured values: PubChem BioAssay
For part of these data: Entries with a potency or affinity are not part of this list. Active and inactive are the calls of the source.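 How the source made its calls, unless noted: active means earlier screen potentiator hit that boosts the TRPC4 ion channel at some dose, with a dose response; inactive means no potentiation, no dose response, or not a prior hit.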

Experiments:
[1] = test system: TRPC4 beta (transient receptor potential cation channel C4), mouse; assay: activators of mouse TRPC4 channel, confirmation, cell-based, Fluo4 calcium, HEK293 TRPC4beta/mu-opioid, duplicates, 10 µM (AID 2426;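 active means fluorescence ratio normalized to control raised more than 50% in primary screen plus both repeat runs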;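 on activation: percent rise of integrated ratio over buffer wells lacking compound which define 0%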); details: Fluo4 calcium fluorescence, at 10 µM; active compounds read high
[2] = test system: transient receptor potential cation channel C4 beta (TRPC4), mouse; assay: activators of mouse TRPC4 channel, confirmation, cell-based, second round, Fluo4, HEK293 TRPC4beta/mu-opioid, 1 µM (AID 2461;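 active means primary screen active and over 50% activation in each of two duplicate runs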); details: Fluo4 calcium fluorescence, at 1 µM; active compounds read high
[3] = test system: TRPC4 (transient receptor potential cation channel C4 beta), mouse; assay: positive allosteric modulators of mouse TRPC4, confirmation, cell-based, second round, Fluo-4, HEK293 TRPC4beta/mu-opioid, 1 µM (AID 2554;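 active means primary screen hit whose fluorescence ratio, in both repeats, exceeds the weak agonist control mean by 3 SD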); details: DAMGO EC20, Fluo-4 calcium flux, at 1 µM; active compounds read high
[4] = test system: TRPC4 beta (transient receptor potential cation channel C4), mouse; assay: positive allosteric modulators of mouse TRPC4, confirmation, cell-based, Fluo-4, HEK293 TRPC4beta/mu-opioid (AID 2555;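 active means primary screen hit whose calcium fluorescence ratio, in both repeats, exceeds the weak agonist control mean by 3 SD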); details: DAMGO EC20, Fluo-4 calcium flux, at 10 µM; active compounds read high
[5] = target: Short transient receptor potential channel 4 (Mus musculus) (UniProt Q9QUQ5); assay: inhibitors of mouse TRPC4 channel, confirmation, cell-based, Fluo4, HEK293 TRPC4beta/mu-opioid (AID 2636;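 active means calcium signal cut by more than 3 SD below the full-agonist control yet still positive, in both repeats and the earlier primary screen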); details: DAMGO, Fluo4 calcium flux, at 10 µM; active compounds read high
[6] = target: Short transient receptor potential channel 4 (Mus musculus) (UniProt Q9QUQ5); assay: inhibitors of mouse TRPC4 channel, confirmation, cell-based, second round, Fluo4, HEK293 TRPC4beta/mu-opioid, 1 µM (AID 2637;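 active means calcium signal ratio cut to more than 3 SD under the fully stimulated control mean yet still positive, in both repeats and the primary screen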;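 on inhibition: percent of integrated ratio relative to wells lacking test compound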); details: Fluo4 calcium flux, DAMGO, at 1 µM; active compounds read high
[7] = target: Short transient receptor potential channel 4 (Mus musculus) (UniProt Q9QUQ5); assay: mouse TRPC4 channel activators, dose response, cell-based, HEK293 TRPC4/mu-opioid, Fluo-4 calcium (AID 434937;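 active means primary screen activator hit with a dose response curve and TRPC4 channel activation at any tested dose; inactive means no activation, no dose response, or not a primary hit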)
[8] = target: Short transient receptor potential channel 4 (Mus musculus) (UniProt Q9QUQ5); assay: TRPC4 positive allosteric modulators, dose response, cell-based, HEK293 TRPC4/mu-opioid, Fluo-4 calcium, EC20 DAMGO (AID 434941);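 further: calcium entry triggered by an EC20 dose of DAMGO at the co-expressed mu-opioid receptor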
[9] = target: Short transient receptor potential channel 4 (Mus musculus) (UniProt Q9QUQ5); assay: mouse TRPC4 channel inhibitors, dose response, cell-based, HEK293 TRPC4/mu-opioid, Fluo-4 calcium (AID 434942;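 active means primary screen inhibitor hit that blocks the TRPC4 channel at some tested dose, yielding a dose curve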)
[10] = target: Short transient receptor potential channel 6 (Mus musculus) (UniProt Q61143); assay: inhibition of mouse TRPC6 channel, confirmation, selectivity assay for TRPC4 inhibitor project, cell-based, HEK293, membrane potential dye, duplicate (AID 434948;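 active means active in primary screen and both duplicates, each dropping signal beyond three positive-control SD with fluorescence still positive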); details: HEK293 TRPC6, membrane potential dye fluorescence, at 10 µM, stimulated with maximal-effect acetylcholine; active compounds read high
[11] = target: Short transient receptor potential channel 6 (Mus musculus) (UniProt Q61143); assay: activation of mouse TRPC6 channel, confirmation, selectivity assay for TRPC4 activator project, cell-based, HEK293, membrane potential dye, duplicate (AID 434950;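 active means membrane potential signal rise above negative control mean plus 3 SD in both duplicates, also active in the earlier TRPC4 screen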); details: HEK293 TRPC6, membrane potential fluorescence, at 10 µM; active compounds read high
[12] = target: Short transient receptor potential channel 6 (Mus musculus) (UniProt Q61143); assay: TRPC6 potentiation by TRPC4 potentiator hits, confirmation, selectivity assay for TRPC4 potentiator project, HEK293 cells, membrane potential dye, duplicate (AID 434952;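 active means compound raising the membrane signal above positive-control mean plus 3 SD in both repeats, and a primary screen hit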); details: HEK293 TRPC6, membrane potential dye fluorescence, at 10 µM, maximal acetylcholine added after compound; active compounds read high
[13] = target: Short transient receptor potential channel 4 (Mus musculus) (UniProt Q9QUQ5); assay: calcium flux activators in TRPC4/5HT1a cells, counter-screen for TRPC4 activator project, cell-based, second counter screen, HEK293 TRPC4/5HT1a, Fluo-4 (AID 434977;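 active means calcium signal rise above buffer-control mean plus 5 SD in both duplicates, and also a hit in the primary screen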;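 on activation: plate controls were assay buffer for no effect and maximal serotonin response for full effect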); details: Fluo-4 calcium flux, at 10 µM; active compounds read high
[14] = calcium flux inhibitors in TRPC4/5HT1a cells, confirmation, counter-screen for TRPC4 inhibitor project, cell-based, second counter screen, HEK293 TRPC4/5HT1a, Fluo-4 (AID 434978;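 active means primary screen active whose calcium signal fell more than 3 SD beyond the full-serotonin control mean in both duplicate plates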;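 further: serotonin given first at submaximal then at maximal dose after compound preincubation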); details: Fluo-4 calcium flux, at 10 µM, serotonin added to trigger calcium flux; active compounds read high
[15] = test system: TRPC4 (mouse), co-expressed with 5HT1a in HEK293; assay: calcium flux potentiators in TRPC4/5HT1a cells, confirmation, counter-screen for TRPC4 potentiator project, cell-based, second counter screen, HEK293 TRPC4/5HT1a, Fluo-4 (AID 434979;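 active means signal rise over 3 SD above mean of control wells given weak agonist, in both repeats and first screen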); details: Fluo-4 calcium flux, at 10 µM, serotonin added at its EC20 dose; active compounds read high
[16] = calcium flux activation in mu-opioid HEK293 cells, confirmation, counter-screen for TRPC4 activator project, cell-based, HEK293 mu-opioid receptor line (AID 449723;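 active means hit in primary screen, with calcium signal over 5 SD above buffer well mean in both duplicates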;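 further: counter screen cells carry the mu-opioid receptor alone and lack TRPC4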); details: Fluo-4 calcium fluorescence, at 10 µM; active compounds read high
[17] = calcium flux enhancement in mu-opioid HEK293 cells, confirmation, counter-screen for TRPC4 allosteric potentiator project, cell-based, HEK293 mu-opioid receptor line (AID 449724;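 active means calcium signal rise more than 3 SD above the low-dose agonist control mean, in both duplicate plates and the primary screen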); details: Fluo-4 calcium flux, at 10 µM, compound added before EC20 DAMGO stimulus; active compounds read high

Sequence of Short transient receptor potential channel 4 (Mus musculus) (Q9QUQ5 whole entry, looked up): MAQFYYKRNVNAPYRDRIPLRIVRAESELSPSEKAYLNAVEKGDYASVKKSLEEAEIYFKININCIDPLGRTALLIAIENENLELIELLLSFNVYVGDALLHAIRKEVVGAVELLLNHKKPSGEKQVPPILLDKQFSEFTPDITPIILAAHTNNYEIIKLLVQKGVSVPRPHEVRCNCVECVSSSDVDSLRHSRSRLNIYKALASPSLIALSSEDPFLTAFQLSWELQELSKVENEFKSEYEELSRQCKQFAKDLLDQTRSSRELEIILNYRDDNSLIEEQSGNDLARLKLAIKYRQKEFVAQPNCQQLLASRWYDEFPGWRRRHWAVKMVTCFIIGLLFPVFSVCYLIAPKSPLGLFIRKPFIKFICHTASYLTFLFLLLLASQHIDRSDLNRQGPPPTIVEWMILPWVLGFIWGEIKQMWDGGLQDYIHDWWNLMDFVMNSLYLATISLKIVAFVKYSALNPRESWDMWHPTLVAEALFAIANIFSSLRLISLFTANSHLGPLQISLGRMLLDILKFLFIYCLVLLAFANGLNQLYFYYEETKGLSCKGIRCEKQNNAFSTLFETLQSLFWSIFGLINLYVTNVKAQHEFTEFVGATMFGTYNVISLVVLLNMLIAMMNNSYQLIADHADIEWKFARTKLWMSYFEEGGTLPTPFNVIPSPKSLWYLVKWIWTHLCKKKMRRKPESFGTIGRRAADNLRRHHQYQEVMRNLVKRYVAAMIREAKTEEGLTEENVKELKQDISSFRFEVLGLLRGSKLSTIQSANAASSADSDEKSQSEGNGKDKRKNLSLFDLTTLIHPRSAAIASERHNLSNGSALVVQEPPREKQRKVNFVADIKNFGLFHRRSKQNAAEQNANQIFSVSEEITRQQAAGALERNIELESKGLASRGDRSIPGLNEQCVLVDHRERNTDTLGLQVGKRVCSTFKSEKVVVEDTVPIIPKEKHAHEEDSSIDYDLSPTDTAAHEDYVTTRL
Sequence of Short transient receptor potential channel 6 (Mus musculus) (Q61143 whole entry, looked up): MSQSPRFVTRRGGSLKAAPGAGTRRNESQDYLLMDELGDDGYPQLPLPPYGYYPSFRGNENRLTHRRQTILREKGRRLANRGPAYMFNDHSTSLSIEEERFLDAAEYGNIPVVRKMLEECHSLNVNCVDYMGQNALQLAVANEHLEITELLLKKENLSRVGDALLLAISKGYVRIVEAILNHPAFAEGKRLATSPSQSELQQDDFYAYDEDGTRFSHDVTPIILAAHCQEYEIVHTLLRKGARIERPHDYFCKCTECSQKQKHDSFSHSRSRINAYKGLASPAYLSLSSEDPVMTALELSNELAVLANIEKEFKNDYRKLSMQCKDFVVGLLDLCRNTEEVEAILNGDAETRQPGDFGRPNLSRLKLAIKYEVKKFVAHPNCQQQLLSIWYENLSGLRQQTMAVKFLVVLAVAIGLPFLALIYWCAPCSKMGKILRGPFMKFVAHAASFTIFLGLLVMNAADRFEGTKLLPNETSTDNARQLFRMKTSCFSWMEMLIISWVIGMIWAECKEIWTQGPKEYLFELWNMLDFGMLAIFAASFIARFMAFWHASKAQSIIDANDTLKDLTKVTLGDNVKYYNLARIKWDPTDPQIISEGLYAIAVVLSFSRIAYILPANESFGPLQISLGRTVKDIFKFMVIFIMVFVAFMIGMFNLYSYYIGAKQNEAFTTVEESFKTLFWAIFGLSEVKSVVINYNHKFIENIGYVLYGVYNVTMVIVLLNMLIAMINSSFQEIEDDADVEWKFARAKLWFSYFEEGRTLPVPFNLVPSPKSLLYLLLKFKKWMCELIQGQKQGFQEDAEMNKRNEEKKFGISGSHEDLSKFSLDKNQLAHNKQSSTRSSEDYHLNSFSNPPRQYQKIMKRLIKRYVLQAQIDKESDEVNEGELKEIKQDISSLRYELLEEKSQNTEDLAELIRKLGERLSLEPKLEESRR

CCCn1c(NCc2cc(OC)ccc2OC)nc2ccccc21
inactive: outcome [1] | outcome [2] | outcome [3] | outcome [4] | outcome [5] | outcome [6] | outcome [7] | outcome [8] | outcome [9] | outcome [10] | outcome [11] | outcome [12] | outcome [13] | outcome [14] | outcome [15] | outcome [16] | outcome [17]

Cc1ccc(CS(=O)(=O)CCC(=O)NCCC2=CCCCC2)cc1
inactive: outcome [1] | outcome [2] | outcome [4] | outcome [5] | outcome [6] | outcome [7] | outcome [8] | outcome [9] | outcome [10] | outcome [11] | outcome [12] | outcome [13] | outcome [14] | outcome [16] | outcome [17]
active: potentiation [3] 14% | potentiation [15] 18.2%

CCCNc1nc2ccccc2n2c(C)nnc12
active: inhibition [5] 73% | inhibition [6] 39%
inactive: outcome [1] | outcome [2] | outcome [3] | outcome [4] | outcome [7] | outcome [8] | outcome [9] | outcome [10] | outcome [11] | outcome [12] | outcome [13] | outcome [14] | outcome [15] | outcome [16] | outcome [17]

CC(=O)c1c(O)c(C)c(O)c2c1OC1=CC(=O)C(C(C)=O)C(=O)[C@@]12C (stereo not given in full)
active: activation [1] 246% | activation [13] 20.7% | activation [16] 43.3%
inactive: outcome [2] | outcome [3] | outcome [4] | outcome [5] | outcome [6] | outcome [7] | outcome [8] | outcome [9] | outcome [10] | outcome [11] | outcome [12] | outcome [14] | outcome [15] | outcome [17]

c1ccc(Nc2nc(N3CCCCC3)nc(N3CCNCC3)n2)cc1
inactive: outcome [1] | outcome [2] | outcome [3] | outcome [4] | outcome [5] | outcome [6] | outcome [7] | outcome [8] | outcome [9] | outcome [10] | outcome [11] | outcome [12] | outcome [13] | outcome [14] | outcome [16] | outcome [17]
active: potentiation [15] 44.6%

CN(C)CCCNc1ncnc2c1cnn2Cc1ccccc1Cl
inactive: outcome [1] | outcome [2] | outcome [3] | outcome [5] | outcome [6] | outcome [7] | outcome [8] | outcome [9] | outcome [10] | outcome [11] | outcome [12] | outcome [13] | outcome [14] | outcome [16] | outcome [17]
active: potentiation [4] 15% | potentiation [15] 19.8%

CCCn1c(N)c(C(=O)CSc2n[nH]c(-c3ccc(C)cc3)n2)c(=O)[nH]c1=O
inactive: outcome [1] | outcome [2] | outcome [3] | outcome [4] | outcome [5] | outcome [6] | outcome [7] | outcome [8] | outcome [9] | outcome [10] | outcome [11] | outcome [12] | outcome [13] | outcome [14] | outcome [15] | outcome [16] | outcome [17]

c1ccc(Cn2nnc3cnccc32)cc1
active: inhibition [5] 65%
inactive: outcome [1] | outcome [2] | outcome [3] | outcome [4] | outcome [6] | outcome [7] | outcome [8] | outcome [9] | outcome [10] | outcome [11] | outcome [12] | outcome [13] | outcome [14] | outcome [15] | outcome [16] | outcome [17]

O=C(NCc1ccccc1)c1ccc(S(=O)(=O)Nc2cccc(C(F)(F)F)c2)cc1
inactive: outcome [1] | outcome [2] | outcome [3] | outcome [5] | outcome [6] | outcome [7] | outcome [8] | outcome [9] | outcome [10] | outcome [11] | outcome [12] | outcome [13] | outcome [14] | outcome [16] | outcome [17]
active: potentiation [4] 46% | potentiation [15] 44.3%

CCOc1ccc(CN2CCCC(CNC(=O)c3ccc(F)cc3)C2)cc1CO (stereo not given)
inactive: outcome [1] | outcome [2] | outcome [3] | outcome [4] | outcome [5] | outcome [6] | outcome [7] | outcome [8] | outcome [9] | outcome [10] | outcome [11] | outcome [12] | outcome [13] | outcome [14] | outcome [15] | outcome [16] | outcome [17]

CCOC(=O)C1=NNC(C(=O)c2ccc(Cl)cc2)C1c1ccc(OC)cc1 (stereo not given)
inactive: outcome [1] | outcome [2] | outcome [3] | outcome [4] | outcome [5] | outcome [6] | outcome [7] | outcome [8] | outcome [9] | outcome [10] | outcome [11] | outcome [12] | outcome [13] | outcome [14] | outcome [16] | outcome [17]
active: potentiation [15] 8.48%

O=C(Nc1ccc(Cl)c(Cl)c1)N(CCCN1CCOCC1)Cc1cccs1
inactive: outcome [1] | outcome [2] | outcome [3] | outcome [4] | outcome [5] | outcome [6] | outcome [7] | outcome [8] | outcome [9] | outcome [10] | outcome [11] | outcome [12] | outcome [13] | outcome [14] | outcome [15] | outcome [16] | outcome [17]

Cc1cccc(C)c1NC(=O)NCCCN1CCN(c2ccccc2)CC1
inactive: outcome [1] | outcome [2] | outcome [3] | outcome [4] | outcome [5] | outcome [6] | outcome [7] | outcome [8] | outcome [9] | outcome [10] | outcome [11] | outcome [12] | outcome [13] | outcome [14] | outcome [15] | outcome [16] | outcome [17]

Cc1[nH]nc(Nc2ccccc2)c1[N+](=O)[O-]
active: potentiation [15] 20.8%
inactive: outcome [1] | outcome [2] | outcome [3] | outcome [4] | outcome [5] | outcome [6] | outcome [7] | outcome [8] | outcome [9] | outcome [10] | outcome [11] | outcome [12] | outcome [13] | outcome [14] | outcome [16] | outcome [17]

O=C(OCC(=O)N1CCOCC1)c1cccc(S(=O)(=O)N2CCCc3ccccc32)c1
active: potentiation [15] 10.2%
inactive: outcome [1] | outcome [2] | outcome [3] | outcome [4] | outcome [5] | outcome [6] | outcome [7] | outcome [8] | outcome [9] | outcome [10] | outcome [11] | outcome [12] | outcome [13] | outcome [14] | outcome [16] | outcome [17]
